These results are taken from ChEMBL document CHEMBL3988442, “University of Dundee, Small-Polar-MMV Screening Library” (2021).

Common to all, as to set-up: scale not given: direction of the effect not stated beside the values
Test [1] addresses Protein translocase subunit SecA (Escherichia coli (strain K12)) (UniProt P10408). As to the kind of experiment: Assay to Identify E. coli SecA ATPase Inhibitors. It counts as functional. The settings on record: 30 µM.
Test [2] deals with T1, Ubiquitin-activating enzyme e1, putative (Leishmania donovani (strain BPK282A1)) (UniProt E9BSI1).
T1 sequence (whole entry): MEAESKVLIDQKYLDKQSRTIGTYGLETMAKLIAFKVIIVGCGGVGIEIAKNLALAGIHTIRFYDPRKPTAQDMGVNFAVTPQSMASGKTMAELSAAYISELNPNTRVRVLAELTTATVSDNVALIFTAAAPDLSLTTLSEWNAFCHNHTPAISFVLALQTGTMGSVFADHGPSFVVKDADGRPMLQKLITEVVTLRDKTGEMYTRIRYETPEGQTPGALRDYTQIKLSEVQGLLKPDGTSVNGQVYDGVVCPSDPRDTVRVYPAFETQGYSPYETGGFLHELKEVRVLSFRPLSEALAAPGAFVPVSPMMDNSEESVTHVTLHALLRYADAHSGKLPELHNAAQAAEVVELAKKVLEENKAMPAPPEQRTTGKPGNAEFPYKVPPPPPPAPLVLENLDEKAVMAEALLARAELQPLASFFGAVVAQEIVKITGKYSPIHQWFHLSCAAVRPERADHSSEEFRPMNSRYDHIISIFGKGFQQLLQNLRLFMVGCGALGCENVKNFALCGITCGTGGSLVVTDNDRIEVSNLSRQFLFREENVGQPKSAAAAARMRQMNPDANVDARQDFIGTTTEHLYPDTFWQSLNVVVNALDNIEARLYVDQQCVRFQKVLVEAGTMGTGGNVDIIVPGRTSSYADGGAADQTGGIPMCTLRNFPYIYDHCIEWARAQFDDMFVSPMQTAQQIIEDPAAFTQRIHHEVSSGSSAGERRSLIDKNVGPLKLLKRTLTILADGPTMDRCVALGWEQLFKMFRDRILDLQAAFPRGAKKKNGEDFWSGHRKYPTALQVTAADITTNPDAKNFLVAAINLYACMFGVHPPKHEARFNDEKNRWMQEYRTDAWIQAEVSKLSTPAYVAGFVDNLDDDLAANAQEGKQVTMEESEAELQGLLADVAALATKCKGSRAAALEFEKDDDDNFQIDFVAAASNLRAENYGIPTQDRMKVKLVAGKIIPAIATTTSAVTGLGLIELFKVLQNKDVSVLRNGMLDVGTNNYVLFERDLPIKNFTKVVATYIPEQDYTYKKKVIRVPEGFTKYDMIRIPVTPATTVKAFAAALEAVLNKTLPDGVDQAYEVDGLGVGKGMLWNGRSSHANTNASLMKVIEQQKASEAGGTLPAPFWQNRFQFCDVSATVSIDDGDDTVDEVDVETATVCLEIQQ
As to the kind of experiment: Leishmania donovani Ubiquitin Activating Enzyme (LdE1). It counts as functional. The settings on record: 30 µM.

Test [3] deals with T2, Aspartate--tRNA(Asp/Asn) ligase (Mycobacterium tuberculosis (strain ATCC 25618 / H37Rv)) (UniProt P9WFW3).
T2 sequence (whole entry): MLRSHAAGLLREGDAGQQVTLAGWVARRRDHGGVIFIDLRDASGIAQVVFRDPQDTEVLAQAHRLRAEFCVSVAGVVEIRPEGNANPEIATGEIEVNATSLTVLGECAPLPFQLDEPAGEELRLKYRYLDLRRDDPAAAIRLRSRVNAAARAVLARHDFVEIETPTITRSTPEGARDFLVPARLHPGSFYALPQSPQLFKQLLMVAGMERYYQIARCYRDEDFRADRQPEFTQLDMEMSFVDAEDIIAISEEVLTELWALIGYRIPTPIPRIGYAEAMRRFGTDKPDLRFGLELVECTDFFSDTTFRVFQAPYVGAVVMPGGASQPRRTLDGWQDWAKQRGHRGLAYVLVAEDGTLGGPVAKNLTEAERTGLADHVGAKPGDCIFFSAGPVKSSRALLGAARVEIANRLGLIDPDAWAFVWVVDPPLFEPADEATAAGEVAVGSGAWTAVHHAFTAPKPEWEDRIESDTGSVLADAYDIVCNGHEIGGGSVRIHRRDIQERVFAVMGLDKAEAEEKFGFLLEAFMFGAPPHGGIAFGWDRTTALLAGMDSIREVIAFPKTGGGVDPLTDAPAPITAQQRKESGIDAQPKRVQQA
As to the kind of experiment: Assay for Asp RNA synthetase-1 from Mycobacterium tuberculosis. It counts as functional. The settings on record: 30 µM.

The target of test [4] is AMP-activated protein kinase, AMPK (Homo sapiens) (UniProt P54646+O43741+P54619+Q9UGJ0+Q9Y478+Q13131+Q9UGI9). As to the kind of experiment: AMP-dependent Kinase enzyme assay. An in vitro enzyme assay that detects ADP turnover that is directly proportional to AMPK activity. This uses naive AMPK that is activated during the assay with MK-8722. It counts as functional. The settings on record: 30 µM.

The target in test [5] is Sialic acid-binding Ig-like lectin 9 (Homo sapiens) (UniProt Q9Y336). Kind of test: Hs-Siglec9 ALPHAscreen SOP 20170721. The settings on record: 10 µM.
The subject of the next test is Trypanosoma cruzi. Kind of test: Trypanosoma cruzi phosphomannomutase and mannose-1-phosphate guanylyltransferase assay. It counts as functional. The conditions noted are these: 10 µM.
In test [6] the target is T3, Arginase-2, mitochondrial (Homo sapiens) (UniProt P78540).
T3 sequence (whole entry): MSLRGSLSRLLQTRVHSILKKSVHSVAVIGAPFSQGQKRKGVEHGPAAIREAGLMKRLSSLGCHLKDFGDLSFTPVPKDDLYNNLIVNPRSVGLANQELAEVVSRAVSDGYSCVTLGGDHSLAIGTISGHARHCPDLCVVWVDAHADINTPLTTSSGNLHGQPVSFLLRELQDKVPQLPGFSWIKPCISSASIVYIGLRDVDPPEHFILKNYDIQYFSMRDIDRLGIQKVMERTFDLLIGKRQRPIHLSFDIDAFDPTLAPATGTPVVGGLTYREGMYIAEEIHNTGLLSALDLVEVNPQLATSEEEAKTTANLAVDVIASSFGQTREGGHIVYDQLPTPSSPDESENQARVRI
Kind of test: in vitro enzyme assay to detect the production of urea directly proportional to the activity of Arginase II. Note: in the data most compounds retested in dose-response had high values. It is filed as functional. The settings on record: 33.3 µM.

The target of test [7] is T4, Proteasome subunit beta (Trypanosoma cruzi) (UniProt O96673).
T4 sequence (whole entry): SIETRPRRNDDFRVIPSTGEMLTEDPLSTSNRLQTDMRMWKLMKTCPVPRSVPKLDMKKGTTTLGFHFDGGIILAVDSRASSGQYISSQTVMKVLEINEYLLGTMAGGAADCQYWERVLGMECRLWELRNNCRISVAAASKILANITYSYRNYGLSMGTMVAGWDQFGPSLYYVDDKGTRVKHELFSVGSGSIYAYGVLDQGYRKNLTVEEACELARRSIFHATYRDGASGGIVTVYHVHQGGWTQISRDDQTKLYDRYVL
Kind of test: Trypanosoma cruzi proteasome chymotrypsin-like activity (TcProtChymo) assay. Note: in the data most compounds retested in dose-response had high values. It counts as functional. The settings on record: 9.37 µM.

The species entered for a further test is Homo sapiens. As to the kind of experiment: To identify inhibition of the IFN signalling (Jak-Stat) pathway via expression of an eGFP reporter gene under the control of an IFN-stimulated response element (ISRE) containing MxA promoter. It is filed as functional. The settings on record: 30 µM.
In test [8] the target is Shiga toxin 2 (Escherichia coli O157:H7) (UniProt P09385+P09386). As to the kind of experiment: E. coli 0.157:H7 Shiga Toxin SOP - stx2 screening assay. It is filed as functional. The conditions noted are these: 30 µM.
In test [9] the target is T5, Tyrosyl-tRNA synthetase, putative (Trypanosoma cruzi (strain CL Brener)) (UniProt Q4DSP6).
T5 sequence (whole entry): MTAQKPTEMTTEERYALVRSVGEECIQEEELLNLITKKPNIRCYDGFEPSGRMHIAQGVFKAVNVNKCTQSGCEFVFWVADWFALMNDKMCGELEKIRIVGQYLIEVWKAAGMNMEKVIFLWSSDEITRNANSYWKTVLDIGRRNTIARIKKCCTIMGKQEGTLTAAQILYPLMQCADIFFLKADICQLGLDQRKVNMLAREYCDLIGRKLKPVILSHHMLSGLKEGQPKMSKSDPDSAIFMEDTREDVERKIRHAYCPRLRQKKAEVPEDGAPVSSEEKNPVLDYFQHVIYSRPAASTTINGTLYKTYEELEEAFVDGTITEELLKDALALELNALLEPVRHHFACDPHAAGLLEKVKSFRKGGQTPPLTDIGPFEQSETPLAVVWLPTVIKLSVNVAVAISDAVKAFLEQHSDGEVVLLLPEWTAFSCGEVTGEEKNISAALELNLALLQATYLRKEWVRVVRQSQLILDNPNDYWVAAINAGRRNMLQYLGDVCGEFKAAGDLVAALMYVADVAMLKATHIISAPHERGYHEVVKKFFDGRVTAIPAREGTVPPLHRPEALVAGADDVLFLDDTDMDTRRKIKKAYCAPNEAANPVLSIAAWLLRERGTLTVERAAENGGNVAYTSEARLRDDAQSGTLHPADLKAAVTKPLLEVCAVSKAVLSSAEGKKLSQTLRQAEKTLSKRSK
As to the kind of experiment: Trypanosoma cruzi tyrosyl tRNA synthetase (TcYRS) _High Tyrosine SOP. Note: in the data most compounds retested in dose-response had high values. It counts as functional. The conditions noted are these: 30 µM.

Test [10] deals with T5, Tyrosyl-tRNA synthetase, putative (Trypanosoma cruzi (strain CL Brener)). As to the kind of experiment: Trypanosoma cruzi tyrosyl tRNA synthetase (TcYRS) SOP. It is filed as functional. The settings on record: 30 µM.
In test [11] the target is Chromo domain-containing protein 1 (Saccharomyces cerevisiae (strain ATCC 204508 / S288c) (Baker's yeast)) (UniProt P32657). Kind of test: ScCHD-1 Enzyme Inhibition Assay. Note: in the data most compounds retested in dose-response had high values. It counts as functional. The settings on record: 30 µM.

For some of these results: Entries with a potency or affinity are not part of this list.

Sialic acid-binding Ig-like lectin 9 (Homo sapiens), sequence (Q9Y336 whole entry): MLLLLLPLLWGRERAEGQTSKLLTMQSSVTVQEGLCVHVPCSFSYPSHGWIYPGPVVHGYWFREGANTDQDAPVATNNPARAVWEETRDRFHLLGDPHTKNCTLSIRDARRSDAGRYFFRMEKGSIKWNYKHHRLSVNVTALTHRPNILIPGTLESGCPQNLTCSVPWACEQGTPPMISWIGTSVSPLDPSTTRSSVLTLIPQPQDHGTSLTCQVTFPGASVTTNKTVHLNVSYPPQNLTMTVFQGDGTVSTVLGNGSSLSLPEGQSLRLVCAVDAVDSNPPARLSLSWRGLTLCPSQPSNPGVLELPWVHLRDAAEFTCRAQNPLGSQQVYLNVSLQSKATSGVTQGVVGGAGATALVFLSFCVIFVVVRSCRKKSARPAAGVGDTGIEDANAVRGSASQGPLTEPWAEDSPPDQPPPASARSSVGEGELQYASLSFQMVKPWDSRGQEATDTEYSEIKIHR
Chromo domain-containing protein 1 (Saccharomyces cerevisiae (strain ATCC 204508 / S288c) (Baker's yeast)), sequence (P32657 whole entry, the tested form may be a part): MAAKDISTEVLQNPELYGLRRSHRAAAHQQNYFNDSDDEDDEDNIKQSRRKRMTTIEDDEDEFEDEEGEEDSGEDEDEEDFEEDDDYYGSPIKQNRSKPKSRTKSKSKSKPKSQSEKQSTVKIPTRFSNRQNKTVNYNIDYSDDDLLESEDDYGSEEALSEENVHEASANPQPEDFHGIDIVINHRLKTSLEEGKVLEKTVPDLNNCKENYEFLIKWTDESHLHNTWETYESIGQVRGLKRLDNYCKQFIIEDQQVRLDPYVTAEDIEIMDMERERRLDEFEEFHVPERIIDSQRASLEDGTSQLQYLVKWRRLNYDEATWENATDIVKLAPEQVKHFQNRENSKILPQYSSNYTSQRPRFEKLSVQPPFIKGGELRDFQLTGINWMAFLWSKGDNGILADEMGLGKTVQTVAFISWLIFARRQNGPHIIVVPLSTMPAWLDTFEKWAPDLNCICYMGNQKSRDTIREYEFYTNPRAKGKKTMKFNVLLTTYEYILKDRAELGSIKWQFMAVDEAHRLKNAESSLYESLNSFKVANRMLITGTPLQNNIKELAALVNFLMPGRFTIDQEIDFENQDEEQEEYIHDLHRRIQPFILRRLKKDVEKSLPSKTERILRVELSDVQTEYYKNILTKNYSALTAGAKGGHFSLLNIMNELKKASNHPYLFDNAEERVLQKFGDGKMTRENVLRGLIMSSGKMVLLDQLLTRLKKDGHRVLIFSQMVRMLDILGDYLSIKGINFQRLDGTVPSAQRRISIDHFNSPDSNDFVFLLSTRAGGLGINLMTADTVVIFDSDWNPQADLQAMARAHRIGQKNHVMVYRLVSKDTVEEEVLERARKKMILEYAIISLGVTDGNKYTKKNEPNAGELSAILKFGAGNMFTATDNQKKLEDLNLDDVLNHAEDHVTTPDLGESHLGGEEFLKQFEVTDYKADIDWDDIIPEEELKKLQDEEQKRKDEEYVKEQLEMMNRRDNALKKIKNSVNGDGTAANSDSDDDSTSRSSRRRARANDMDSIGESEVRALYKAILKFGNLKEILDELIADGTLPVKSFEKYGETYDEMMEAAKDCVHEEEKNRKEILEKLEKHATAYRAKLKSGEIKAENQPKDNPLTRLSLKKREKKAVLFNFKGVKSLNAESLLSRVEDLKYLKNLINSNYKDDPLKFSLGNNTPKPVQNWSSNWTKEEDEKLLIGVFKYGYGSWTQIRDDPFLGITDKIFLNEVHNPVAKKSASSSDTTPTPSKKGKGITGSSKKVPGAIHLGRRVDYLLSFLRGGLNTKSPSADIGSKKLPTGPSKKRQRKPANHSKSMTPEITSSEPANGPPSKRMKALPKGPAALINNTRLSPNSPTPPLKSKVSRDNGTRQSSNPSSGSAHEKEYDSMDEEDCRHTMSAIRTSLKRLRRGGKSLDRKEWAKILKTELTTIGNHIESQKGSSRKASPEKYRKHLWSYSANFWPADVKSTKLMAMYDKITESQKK
Protein translocase subunit SecA (Escherichia coli (strain K12)), sequence (P10408 whole entry): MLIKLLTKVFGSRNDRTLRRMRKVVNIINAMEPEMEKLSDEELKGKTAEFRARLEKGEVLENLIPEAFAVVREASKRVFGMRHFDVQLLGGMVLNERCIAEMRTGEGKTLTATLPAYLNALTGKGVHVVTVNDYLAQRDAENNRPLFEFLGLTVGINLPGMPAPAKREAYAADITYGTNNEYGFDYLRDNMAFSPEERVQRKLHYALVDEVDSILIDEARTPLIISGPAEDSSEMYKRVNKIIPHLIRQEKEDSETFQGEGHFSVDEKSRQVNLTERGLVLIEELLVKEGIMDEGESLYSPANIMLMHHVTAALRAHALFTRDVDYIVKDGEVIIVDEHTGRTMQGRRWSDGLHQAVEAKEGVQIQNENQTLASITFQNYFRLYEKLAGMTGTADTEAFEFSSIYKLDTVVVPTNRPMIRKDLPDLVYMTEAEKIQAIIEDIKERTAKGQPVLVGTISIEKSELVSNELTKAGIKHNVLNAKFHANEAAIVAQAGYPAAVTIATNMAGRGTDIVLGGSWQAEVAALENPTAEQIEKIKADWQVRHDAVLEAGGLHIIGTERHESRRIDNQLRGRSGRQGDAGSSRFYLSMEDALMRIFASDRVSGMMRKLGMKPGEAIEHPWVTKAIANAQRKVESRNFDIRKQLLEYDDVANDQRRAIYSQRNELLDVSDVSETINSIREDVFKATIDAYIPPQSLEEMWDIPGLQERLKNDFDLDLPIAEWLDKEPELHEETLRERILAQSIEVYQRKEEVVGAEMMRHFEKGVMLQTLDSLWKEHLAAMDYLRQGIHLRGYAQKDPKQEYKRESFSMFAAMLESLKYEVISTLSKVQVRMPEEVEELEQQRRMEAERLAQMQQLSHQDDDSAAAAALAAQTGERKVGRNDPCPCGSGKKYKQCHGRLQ

Turning to `COCC(=O)NC(C)Cc1cccc(OC)c1` (configuration not stated), the Percent Effect in [1] was -1.72%; in test [2], 13.2%; in test [3], -2.52%; in test [4] it was 3.57%; in test [5], 6.63%; with Trypanosoma cruzi, 6.77%. Further, the Percent Effect in test [6] is -0.383%; in test [7] it was 11.5%; in the test listed under Homo sapiens, 8.48%; in [8] it was 24.3%; in test [9], 10.3%; in test [10] it was 21.9%. The Percent Effect in [11] is -8.88%.
On to `O=C1[C@H]2CN(Cc3ccoc3)C[C@H]2CN1Cc1ccncc1`, for which the Percent Effect in test [1] was -3.37%; in [2] it was 7.79%; in test [3] it was 3.69%; in test [4] it was 2.81%; in test [5], 28.9%; in the test with Trypanosoma cruzi, -4.23%. The Percent Effect in test [6] is 4.14%; in test [7] it was 7.32%; in the test filed under Homo sapiens it was -1.81%; in test [8], -39.9%; in test [9], 3.23%; in [10], 8.64%. Besides, the Percent Effect in test [11] was found to be 10.5%.
On to `O=C1CSC(c2cccs2)c2cnn(C3CCCC3)c2N1` (configuration not stated), for which the Percent Effect was -5.94% in [1]; -12% in test [2]; 7.29% in test [3]; 3.55% in test [4]; 10.9% in test [5]; 3.73% in the test on Trypanosoma cruzi. For the same molecule, the Percent Effect in test [6] was -35.7%; in test [7], 8.5%; in the test listed under Homo sapiens, 24%; in test [8] it was 28.5%; in [9], 4.23%; in test [10] it was 20.5%. Moreover, the Percent Effect in test [11] turned out to be 66.9%.
Consider `COCCN1CCC2(CCCN(c3ncccn3)C2)C1` (configuration not stated), for which the Percent Effect in test [1] is -2.69%; in [2], 2.67%; in test [3], -4.34%; in test [4], 10.4%; in test [5], 2.96%; with Trypanosoma cruzi, -2.17%. Further, the Percent Effect in test [6] was 8.16%; in test [7], 4.32%; in the test filed under Homo sapiens it was -7.02%; in test [8], -6.31%; in test [9], -1.06%; in test [10], -3.85%. Further, the Percent Effect in test [11] was -4.53%.
